# From PubChem BioAssay
# This is a sample that favours compounds with a hit; in the whole collection about 2.2% have one here.
# M1 antag = antagonists of human M1 muscarinic receptor; 360,000 tested, 1.3% active; inhibition, % at 3 µM; P11229; CHO-K1 hM1, Fluo-8 calcium fluorescence, ACh EC80 antagonist;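 active = percent inhibition above its own plate's cutoff, namely the mean of that plate's compound wells plus 3 SD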;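 also: peak over basal fluorescence ratio during 140 s after agonist addition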
# Target sequence (P11229 whole entry, looked up): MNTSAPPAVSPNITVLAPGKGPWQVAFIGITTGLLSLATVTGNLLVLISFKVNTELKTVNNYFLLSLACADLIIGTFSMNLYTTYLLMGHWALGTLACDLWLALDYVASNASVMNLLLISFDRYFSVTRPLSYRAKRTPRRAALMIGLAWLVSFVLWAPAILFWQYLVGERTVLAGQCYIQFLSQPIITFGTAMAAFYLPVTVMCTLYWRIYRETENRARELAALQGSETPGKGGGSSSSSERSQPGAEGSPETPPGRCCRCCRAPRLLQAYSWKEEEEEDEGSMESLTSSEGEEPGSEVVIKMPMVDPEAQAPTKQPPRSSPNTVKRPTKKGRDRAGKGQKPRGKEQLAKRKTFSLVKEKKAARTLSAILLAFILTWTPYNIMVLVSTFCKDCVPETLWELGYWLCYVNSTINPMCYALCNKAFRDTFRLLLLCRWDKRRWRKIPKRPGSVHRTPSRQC
# M1 ag = human M1 muscarinic receptor agonism; activation, % at 3 µM; P11229; 360,000 tested, 0.33% active; AID 588814; CHO-K1 hM1, Fluo-8 calcium fluorescence, agonist mode; 0% DMSO, 100% acetylcholine EC100;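 active = activation above the run's mean compound activation plus 3 SD, cut at about 16% in these data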;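 also: peak over basal fluorescence ratio within a 140 s kinetic read after compound addition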
# M4 PAM = potentiates acetylcholine response at human M4 receptor | activation, % at 3 µM | CHO-K1 hM4/Gqi5, Fluo-8 calcium fluorescence, ACh EC20; 0% = ACh EC20, 100% = maximal ACh | P08173 | 360,000 tested, 0.4% active;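 active = activation above its plate's cutoff, the mean activation of sample wells plus 3 SD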
# CHRM4 antagonist = antagonists of human muscarinic M4 receptor (CHRM4) | 360,000 tested, 0.73% active | inhibition, % at 3 µM | CHO-hM4 cells, ACh EC80, Fluo-8 calcium fluorescence;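 active = inhibition above its plate's cutoff, the mean inhibition of sample wells plus 3 SD, cut at about 27% in these data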
# CHRM4 agonist = CHRM4 agonism in calcium assay; activation, % at 3 µM; P08173; CHO-K1 hM4/Gqi5, Fluo-8 calcium fluorescence; vehicle 0%, full acetylcholine response 100%; 360,000 tested, 0.14% active; AID 624127;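 active = activation above the run mean over all test wells plus 3 SD, cut at about 32% in these data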;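 also: peak over basal fluorescence ratio per well then scaled between controls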
# M1 PAM = positive allosteric modulators of human M1 muscarinic receptor | P11229 | CHO-K1 hM1, Fluo-8 calcium fluorescence, ACh EC20; 0% = ACh EC20, 100% = maximal ACh | activation, % at 3 µM | 360,000 tested, 0.088% active; in the data active = activation above about 19%, passing the limit was not always enough
# Numbers stand for hits; - = inactive; . = no result shown; ! = not confirmed by another sample.
SMILES,M1 antag,M1 ag,M4 PAM,CHRM4 antagonist,CHRM4 agonist,M1 PAM
CCOc1ccc(/C=C/C(=O)c2c(O)c3ccccc3oc2=O)cc1,-,-,-,-,-,-
COc1ccc2c(c1)N(C[C@H](C)CN(C)C)c1ccccc1S2,99.1,-,-,54.0,-,-
CCOc1ccc(NS(=O)(=O)c2ccc(NC(=S)NC(=O)CC(C)C)cc2)cc1,-,17,-,-,-,-
CCOc1ccc(CC(=O)NC2CC(C)(C)N(C)C(C)(C)C2)cc1OCC,-,-,-,-,-,-
COc1cccc(OC)c1C(=O)Nc1cccc(-c2ccc3nncn3n2)c1,-,-,-,-,-,-
COC(=O)c1[nH]c2ccc(F)cc2c1NS(=O)(=O)c1ccc(OC)cc1,-,-,-,29,-,-
O=C(CN1C(=O)S/C(=C/c2cccs2)C1=O)N1CCOCC1,38,-,-,-,-,-
Cc1ccc(-c2nc3c(Cl)cc(C(F)(F)F)cn3c2Cc2ccccc2C(F)(F)F)cc1,.,.,-,-,-,.
Cc1ccc(C(=O)Nc2c(C)cc(C)c3cccnc23)cc1,-,-,14.4,-,-,-
Cc1nc2ccn(Cc3ccccc3)c(=O)c2cc1C(=O)N1CCN(c2ccccc2)CC1,-,-,13.9,-,-,-
CCN(CC)S(=O)(=O)c1cc(NC(=O)C2CCN(c3ncnc4sc(C)c(C)c34)CC2)ccc1Cl,36,-,-,-,-,-
CCOC(=O)C1CCN(S(=O)(=O)Cc2ccccc2)C1=O (stereo not given),-,-,-,-,-,-
Cc1ccccc1N=C/C=C1\N(C)c2ccccc2C1(C)C,25,-,-,-,-,-
Fc1ccc(CN2CCC(Cc3ccccc3)CC2)cc1F,-,-,-,-,-,-
O=C(CCN=C1NS(=O)(=O)c2ccccc21)OCC(=O)c1ccc(F)cc1,-,-,-,-,-,-
CC(C)CC(=O)NC(=S)Nc1ccc(S(=O)(=O)NC(C)(C)C)cc1,-,-,-,-,-,-
O=C(Nc1nnc(-c2ccc3c(c2)CCCC3)o1)c1ccccc1,-,17,-,-,-,-
O=C(COC(=O)Cc1cccc(C(F)(F)F)c1)NCc1ccco1,-,-,32.0,-,-,-
O=C(Nc1ccncc1)c1ccc2c(c1)C(=O)N(C1CCCCC1)C2=O,35,-,-,42,-,-
Cc1ccc(C2N(c3ccccc3)C(=S)N3CCCN23)cc1 (stereo not given),85,-,-,48,-,-
CCC1CCCCN1C(=O)c1cc(COc2ccc3ncccc3c2)on1 (stereo not given),-,-,-,-,-,-
CCN(Cc1ccccc1)S(=O)(=O)c1ccc(C(=O)N(CCCN(C)C)c2nc3ccc(F)cc3s2)cc1,-,-,-,-,-,-
CCc1nn(CC(=O)NCCCN(CC)Cc2ccccc2)c(=O)c2cc3sccc3n12,44,-,-,-,-,-
CC1(C)CN=C(NC2CCCCC2)S1,-,-,-,42.8,-,-
COc1cc(O)oc1C=Nc1ccc(Cl)cc1,-,-,17,-,-,-
SMILES,M1 antag,M1 ag,M4 PAM,CHRM4 antagonist,CHRM4 agonist,M1 PAM
CCc1ccc(-n2c(=O)c3c(C)c(C(=O)N(C)C)sc3n(CC(=O)NCC3CCCO3)c2=O)cc1 (stereo not given),-,-,-,-,-,-
CCCc1cc(=O)[nH]c(SCC(=O)N(C)CC(=O)Nc2ccc(C)cc2)n1,-,-,26.2,-,-,-
CSc1ncc2[nH]c(C(O)c3ccccc3)nc2n1 (stereo not given),-,-,18,-,-,-
COc1cc(CN2CCN(C(c3ccccc3)c3ccccc3)CC2)cc(OC)c1OC,96.4,-,-,44.8,-,-
c1ccc(-c2csc3ncnc(NCc4ccccn4)c23)cc1,42.9,-,-,-,-,-
CC1Cc2ccccc2N1C(=O)CSc1nnc(-c2ccc(S(=O)(=O)N3CCOCC3)cc2)n1C (stereo not given),-,-,-,-,-,-
Cc1ccccc1C(=O)NC1CC2CCCC(C1)N2Cc1ccccc1 (stereo not given),-,-,-,-,-,-
O=C(Nc1cccc2ccccc12)c1ccc(F)cc1,-,-,-,-,-,-
CCN(Cc1ccccc1)S(=O)(=O)c1ccc(C(=O)N(CCCN(C)C)c2nc3cc4c(cc3s2)OCCO4)cc1,21.2,-,-,-,-,-
COc1ccccc1N1CCN(CC(=O)Nc2ccccc2C(=O)NCCc2ccccc2)CC1,28.6,-,-,-,-,-
Cc1sc2ncnc(N3CCC(C(=O)Nc4cc(Cl)ccc4Cl)CC3)c2c1C,-,-,56,34,36,-
Cc1ccc(CNC(=O)c2ccc(CS(=O)Cc3ccccc3Cl)o2)cc1 (stereo not given),-,-,-,-,-,-
CCCC(=O)OCCNc1cc(Sc2nc3ccccc3[nH]2)c2nonc2c1[N+](=O)[O-],-,-,-,54.8,-,-
CCCS(=O)(=O)NC(=O)C1(C)CCCN(C(=O)c2cc(F)cc(F)c2)C1 (stereo not given),-,-,-,-,-,-
O=C(c1ccccc1)N1CCN(Cc2ccccc2)CC1,-,-,-,-,-,-
Cc1ccc(CS(=O)Cc2ccc(C(=O)NCc3ccccc3Cl)o2)cc1 (stereo not given),39.4,-,-,-,-,-
O=C(Nc1ccc(S(=O)(=O)N2CCc3ccccc3C2)cc1)C1CCCO1 (stereo not given),-,-,-,-,-,-
COc1ccccc1CNC(=O)[C@H](C)NC(=O)C1CCN(C(=O)[C@@H](N)CCSC)CC1,-,-,-,-,-,-
O=C(O)c1ccccc1-c1c2cc(I)c(=O)c(I)c-2oc2c(I)c(O)c(I)cc12,78!,279,-,57,254,-
COc1ccc(S(=O)(=O)N2CCCCC2)cc1NC(=O)C1CCCC1,-,-,-,-,-,-
COc1cccc2c(=O)n(CC(=O)Nc3ccc(F)cc3F)ccc12,28,-,-,-,-,-
COc1ccc(/C=N/NC(=O)CCn2cnc(-c3ccccc3)c2-c2ccccc2)cc1OC,-,-,-,-,-,-
C(#CCN1CCOCC1)COCCCOC(c1ccccc1)c1ccccc1,-,-,-,-,-,-
Nc1nc(SCc2ccccc2[N+](=O)[O-])c2ncn(Cc3ccccc3)c2n1,-,-,-,40.3,-,-
Cc1ccc(NC(=O)c2ncn(CCCNCCCc3ccccc3)n2)cc1C,-,17.7,-,-,-,-
CCOC(=O)CSc1ccc(C(=O)NCCCN2CCOCC2)cc1[N+](=O)[O-],65.0,-,-,27.2,-,-
CN(C)Cc1cc(C(F)(F)F)ccc1C(O)(c1ccccc1)c1ccccc1,101,-,-,57,-,-
C[C@H]1CN=C(N(C)C)N1CCc1ccccc1,-,-,-,-,-,-
